Results taken from PubChem BioAssay (NCATS).
Inconclusive results are not listed. Calls of active or inactive are those of the source. Unless noted, the call rests on the fitted dose curve; in most records, active means well fitted curve in the direction sought with a large enough effect; inconclusive means small, poorly fitted or top-dose-only effect, or another doubt; inactive means no such curve, though single readings can be large; an effect the other way counts as inactive or inconclusive.

What was measured:
[1] = biological target: ATP-dependent 6-phosphofructokinase (Trypanosoma brucei brucei) (UniProt O15648); assay: qHTS Assay to Find Inhibitors of T. brucei phosphofructokinase: hit validation (AID 492961); further: on the % scale 0 is the no-effect control and ±100 the full control effect
Outline: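 Luminescence from ADP-Glo reports ADP generated as T. brucei PFK (1.25 nM) phosphorylates 0.5 mM fructose-6-phosphate using 0.1 mM ATP. Reactions ran 45 min at room temperature, pH 8.0.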

[2] = biological target: Ubiquitin carboxyl-terminal hydrolase 1 (Homo sapiens) (UniProt O94782); assay: Inhibitors of USP1/UAF1: Pilot qHTS (AID 504865);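 further: rhodamine fluorescence freed from ubiquitin-rhodamine substrate followed over time; top concentration of the series differs between compounds; on the % scale 0 is the no-effect control and ±100 the full control effect; nearly all actives have a fitted effect of over 35% in size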
Outline: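 USP1/UAF1 complex (1nM) preincubated with compound 15 min at room temperature, then Ub-Rho substrate (150nM final) added. Fluorescence read kinetically at 480/540 nm, 6 reads every 60 seconds. Buffer: 50mM HEPES pH 7.8, 0.5mM EDTA, 0.1 mg/ml BSA, 1mM TCEP, 0.01% Tween-20.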

[3] = biological target: Luciferin 4-monooxygenase (Photinus pyralis) (UniProt P08659); assay: Biochemical firefly luciferase enzyme assay for NPC (AID 624030);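 further: purified P. pyralis luciferase at 10 nM with luciferin and ATP substrate; 0% = DMSO and -100% = full luciferase inhibition by PTC124 control; nearly all actives have a fitted effect of over 70% in size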
Outline: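 Purified P. pyralis luciferase at 10 nM in 50 mM Tris Acetate (final), luminescence read within 5 minutes of enzyme addition to compounds. Activity normalised to PTC124 versus DMSO; concentration-response curves classed by r2, magnitude and activity.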

[4] = S16 Schwann cell viability assay (CellTiter-Glo assay) (AID 624031);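 further: native untransfected S16 rat Schwann cells; plate controls were DMSO-treated cells for no effect and cell-free wells for full effect; nearly all actives have a fitted effect of over 70% in size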
Outline: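 Counter-screen for cytotoxicity: parental S16 rat Schwann cells lacking the PMP22 reporters, treated 24 h with compound, viability from cellular ATP by CellTiter-Glo luminescence, normalized to DMSO (0%) and no-cell wells.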

[5] = S16 Schwann cell PMP22 intronic element firefly luciferase assay (AID 624032);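 further: plate controls were DMSO for no effect and PTC124 positive control mean for full effect; nearly all actives have a fitted effect of over 30% in size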
Outline: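 Rat S16 Schwann cells stably carrying firefly luciferase driven by a PMP22 intronic element, in 10% FBS, treated 24 h at 37 C. ONE-Glo luminescence normalized to PTC124 control and DMSO (0%); curves classed by r2, magnitude and activity.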

[6] = S16 Schwann cell PMP22 intronic element beta-lactamase assay (AID 624044; calls by dose curve;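 further: 0% = DMSO and -100% = potassium clavulanate positive control; nearly all actives have a fitted effect of over 15% in size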); conditions: S16 rat Schwann cells, PMP22 element beta-lactamase FRET, 24 h; ratio activity, negative = inhibition: at 38.3 µM (top of the series)
Outline: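 Rat S16 Schwann cells with beta-Lac driven by a PMP22 intronic element, compound-treated 24 h at 37 °C. LiveBLAzer FRET B/G read: 460 nm normalized to potassium clavulanate vs DMSO; 535 nm FRET as viability; concentration-effect curves classified.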

[7] = qHTS profiling for inhibitors of Plasmodium falciparum proliferation (AID 504749);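 further: 0% = DMSO vehicle and full inhibition = artemisinin control; nearly all actives have a fitted effect of over 60% in size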; conditions: P. falciparum in erythrocytes, SYBR Green DNA, 72 h, at 28.7 µM (top of the series)
Outline: (§1)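 Readout was DNA-dye fluorescence from lysed cultures, ex 485/em 535 nm. Parasitized red cells had grown 72 h with compound; data scaled between 0.29 uM artemisinin and DMSO wells and corrected using vehicle-only plates.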

[8] = system: 3D7; assay: as above; conditions: P. falciparum in erythrocytes, SYBR Green DNA, 72 h; series mostly up to 28.7 µM
Outline: as §1

[9] = system: 7G8; assay: as above; conditions: P. falciparum in erythrocytes, SYBR Green DNA, 72 h; series mostly up to 28.7 µM
Outline: as §1

[10] = system: AA1029; assay: as above; conditions: P. falciparum in erythrocytes, SYBR Green DNA, 72 h; series mostly up to 28.7 µM
Outline: as §1

[11] = system: AS120; assay: as above; conditions: P. falciparum in erythrocytes, SYBR Green DNA, 72 h; series mostly up to 28.7 µM
Outline: as §1

[12] = system: ATS189; assay: as above; conditions: P. falciparum in erythrocytes, SYBR Green DNA, 72 h; series mostly up to 28.7 µM
Outline: as §1

[13] = system: ATS95; assay: as above; conditions: P. falciparum in erythrocytes, SYBR Green DNA, 72 h; series mostly up to 28.7 µM
Outline: as §1

[14] = system: C2A; assay: as above; conditions: P. falciparum in erythrocytes, SYBR Green DNA, 72 h; series mostly up to 28.7 µM
Outline: as §1

[15] = system: CP185; assay: as above; conditions: P. falciparum in erythrocytes, SYBR Green DNA, 72 h; series mostly up to 28.7 µM
Outline: as §1

[16] = system: CP191; assay: as above; conditions: P. falciparum in erythrocytes, SYBR Green DNA, 72 h; series mostly up to 28.7 µM
Outline: as §1

[17] = system: CP192; assay: as above; conditions: P. falciparum in erythrocytes, SYBR Green DNA, 72 h; series mostly up to 28.7 µM
Outline: as §1

[18] = system: CP194; assay: as above; conditions: P. falciparum in erythrocytes, SYBR Green DNA, 72 h; series mostly up to 28.7 µM
Outline: as §1

[19] = system: CP201; assay: as above; conditions: P. falciparum in erythrocytes, SYBR Green DNA, 72 h; series mostly up to 28.7 µM
Outline: as §1

[20] = system: CP203; assay: as above; conditions: P. falciparum in erythrocytes, SYBR Green DNA, 72 h; series mostly up to 28.7 µM
Outline: as §1

[21] = system: CP211; assay: as above; conditions: P. falciparum in erythrocytes, SYBR Green DNA, 72 h; series mostly up to 28.7 µM
Outline: as §1

[22] = system: CP215; assay: as above; conditions: P. falciparum in erythrocytes, SYBR Green DNA, 72 h; series mostly up to 28.7 µM
Outline: as §1

[23] = system: CP217; assay: as above; conditions: P. falciparum in erythrocytes, SYBR Green DNA, 72 h; series mostly up to 28.7 µM
Outline: as §1

[24] = system: CP237; assay: as above; conditions: P. falciparum in erythrocytes, SYBR Green DNA, 72 h; series mostly up to 28.7 µM
Outline: as §1

[25] = system: CP238; assay: as above; conditions: P. falciparum in erythrocytes, SYBR Green DNA, 72 h; series mostly up to 28.7 µM
Outline: as §1

[26] = system: CP247; assay: as above; conditions: P. falciparum in erythrocytes, SYBR Green DNA, 72 h; series mostly up to 28.7 µM
Outline: as §1

[27] = system: CP250; assay: as above; conditions: P. falciparum in erythrocytes, SYBR Green DNA, 72 h; series mostly up to 28.7 µM
Outline: as §1

[28] = system: CP252; assay: as above; conditions: P. falciparum in erythrocytes, SYBR Green DNA, 72 h; series mostly up to 28.7 µM
Outline: as §1

[29] = system: CP256; assay: as above; conditions: P. falciparum in erythrocytes, SYBR Green DNA, 72 h; series mostly up to 28.7 µM
Outline: as §1

[30] = system: CP260; assay: as above; conditions: P. falciparum in erythrocytes, SYBR Green DNA, 72 h; series mostly up to 28.7 µM
Outline: as §1

[31] = system: CP262; assay: as above; conditions: P. falciparum in erythrocytes, SYBR Green DNA, 72 h; series mostly up to 28.7 µM
Outline: as §1

[32] = system: CP265; assay: as above; conditions: P. falciparum in erythrocytes, SYBR Green DNA, 72 h; series mostly up to 28.7 µM
Outline: as §1

Chain of Luciferin 4-monooxygenase (Photinus pyralis) (P08659 whole entry, looked up): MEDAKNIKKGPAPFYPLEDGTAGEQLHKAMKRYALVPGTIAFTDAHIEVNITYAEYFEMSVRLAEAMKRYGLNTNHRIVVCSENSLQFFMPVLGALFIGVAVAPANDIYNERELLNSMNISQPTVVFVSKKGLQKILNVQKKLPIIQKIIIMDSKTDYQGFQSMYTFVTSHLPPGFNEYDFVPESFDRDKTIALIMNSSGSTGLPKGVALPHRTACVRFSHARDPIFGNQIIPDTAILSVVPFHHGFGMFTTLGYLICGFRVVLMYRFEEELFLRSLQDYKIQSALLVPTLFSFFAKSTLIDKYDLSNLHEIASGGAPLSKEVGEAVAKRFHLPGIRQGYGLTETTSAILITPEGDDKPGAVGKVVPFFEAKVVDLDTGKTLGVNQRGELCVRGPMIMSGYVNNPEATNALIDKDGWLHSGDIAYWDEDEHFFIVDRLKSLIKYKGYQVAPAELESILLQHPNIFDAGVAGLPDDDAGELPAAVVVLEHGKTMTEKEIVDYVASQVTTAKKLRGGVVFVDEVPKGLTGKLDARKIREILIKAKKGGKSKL
Chain of Ubiquitin carboxyl-terminal hydrolase 1 (Homo sapiens) (O94782 whole entry, looked up): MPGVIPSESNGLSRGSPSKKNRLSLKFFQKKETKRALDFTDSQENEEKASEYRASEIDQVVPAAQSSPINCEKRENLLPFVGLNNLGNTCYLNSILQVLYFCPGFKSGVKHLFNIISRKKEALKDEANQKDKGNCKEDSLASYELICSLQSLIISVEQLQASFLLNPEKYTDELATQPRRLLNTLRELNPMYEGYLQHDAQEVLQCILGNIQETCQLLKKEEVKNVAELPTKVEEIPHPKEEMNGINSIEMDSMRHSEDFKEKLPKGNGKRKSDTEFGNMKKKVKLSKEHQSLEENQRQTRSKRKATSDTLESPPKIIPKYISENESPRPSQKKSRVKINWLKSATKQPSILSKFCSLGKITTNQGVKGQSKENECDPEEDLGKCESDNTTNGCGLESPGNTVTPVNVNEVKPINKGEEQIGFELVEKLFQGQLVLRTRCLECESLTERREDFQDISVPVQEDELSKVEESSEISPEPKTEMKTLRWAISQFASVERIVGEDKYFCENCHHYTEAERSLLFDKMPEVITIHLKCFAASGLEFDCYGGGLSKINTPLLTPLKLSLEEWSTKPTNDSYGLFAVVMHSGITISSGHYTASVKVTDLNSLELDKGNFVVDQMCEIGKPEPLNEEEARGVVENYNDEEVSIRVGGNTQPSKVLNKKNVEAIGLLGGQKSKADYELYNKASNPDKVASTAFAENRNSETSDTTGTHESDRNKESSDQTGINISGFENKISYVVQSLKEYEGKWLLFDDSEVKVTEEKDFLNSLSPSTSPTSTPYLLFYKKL
Chain of ATP-dependent 6-phosphofructokinase (Trypanosoma brucei brucei) (O15648 whole entry, looked up): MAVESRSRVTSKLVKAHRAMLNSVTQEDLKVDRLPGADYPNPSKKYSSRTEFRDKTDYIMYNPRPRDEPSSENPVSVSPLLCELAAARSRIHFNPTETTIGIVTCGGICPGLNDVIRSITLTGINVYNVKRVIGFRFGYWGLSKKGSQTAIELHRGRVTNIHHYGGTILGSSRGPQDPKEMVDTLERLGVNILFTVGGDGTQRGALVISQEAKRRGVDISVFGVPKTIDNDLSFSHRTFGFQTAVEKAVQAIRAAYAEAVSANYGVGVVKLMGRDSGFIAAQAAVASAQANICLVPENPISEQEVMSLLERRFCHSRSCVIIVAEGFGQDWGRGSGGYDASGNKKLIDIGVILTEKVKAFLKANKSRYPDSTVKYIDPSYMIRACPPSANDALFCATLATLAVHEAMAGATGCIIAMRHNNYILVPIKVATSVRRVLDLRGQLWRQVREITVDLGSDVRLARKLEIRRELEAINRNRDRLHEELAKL

C=CCn1c(=O)n(C2OC(CO)C(O)C2O)c2nc(N)[nH]c(=O)c21 (stereo not drawn)
inactive: Potency [1] | Potency [2] | Potency [3] | Potency [4] | Potency [5] | Potency [6] | activity, negative = inhibition ([7]; parasite line A) 5.09% | activity, negative = inhibition ([7]; parasite line B) -6.68% | Potency [8] | Potency [9] | Potency [10] | Potency [11] | Potency [12] | Potency [13] | Potency [14] | Potency [15] | Potency [16] | Potency [17] | Potency [18] | Potency [19] | Potency [20] | Potency [21] | Potency [22] | Potency [23] | Potency [24] | Potency [25] | Potency [26] | Potency [27] | Potency [28] | Potency [29] | Potency [30] | Potency [31] | Potency [32]
